Test results reported in the supplement of paper PMC10338343.
± gives the standard deviation.

Tested on: MILI (PIWIL2) piRISC loaded with L1MC piRNA (26 nt)
Assay: pre-steady-state target cleavage rate (min^-1); guide: L1MC piRNA 5'p-UAACUAAAUACUAUGCAAGCUGUAGG; MIWI and MILI are mouse PIWI proteins and EfPiwi is from a freshwater sponge; tags in brackets are library labels; higher = faster piRNA-guided slicing of the target
In short: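 Using HEPES–potassium acetate buffer at 33 °C, 1 nM active affinity-purified piRISC with a single synthetic guide was mixed with 0.1 nM transcribed, DNA-blocked target RNA library for 0–8 or 0–960 min, with or without 500 nM GTSF1 partner protein. Uncleaved targets were sequenced and normalised to depth and to weakly complementary targets, and three trials were pooled with k3 capped at 0.0001 min^-1. A burst-and-steady-state fit gave the pre-steady-state cleavage rate.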

[1] = auxiliary factor: 500 nM mouse GTSF1
[2] = auxiliary factor: none (no GTSF1)

Row | Sequence | pre-steady-state target cleavage rate [1] | pre-steady-state target cleavage rate [2]
1 | UCCUGGAUGUCCUAGCAUAGUAUAUAGUUA | 0.0912 ± 0.02 | 0.00315 ± 0.0027
2 | UCCUGGAAGAGCUUGCAUAGUUUUUAGUUA | 0.0486 ± 0.011 | 0.004 ± 0.0023
3 | UCCUGGAUGUCCUUGCAUAGUAUAAAGUUA | 0.0673 ± 0.015 | 0.00312 ± 0.0028
4 | UCCUGGAAUAGCUUGCAUAGUAUUUAGUUA | 0.221 ± 0.015 | 0.0149 ± 0.0032
5 | UCCUGGUACACCUUGCAAAGUAUUUAGUUA | 0.0646 ± 0.011 | 0.0081 ± 0.0033
6 | UCCUGGAUGUCCUUGCAAAGUAUUAAGUUA | 0.0398 ± 0.0098 | 0.00691 ± 0.0023
7 | UCCUGGAUGUGCUUGCAAAGUAAUUAGUUA | 0.0171 ± 0.0056 | 0.00395 ± 0.0028
8 | UCCUGGAUGUGCUUGCUUAGUAUUUAGUUA | 0.094 ± 0.013 | 0.0114 ± 0.0031
9 | UCCUGGAUCAGCUUGCAUACUAAUUAGUUA | 0.0215 ± 0.0055 | 0.00367 ± 0.0023
10 | UCCUGGAUCAGCUUGCAUUGUUUUUAGUUA | 0.0121 ± 0.0054 | 0.00431 ± 0.0023
11 | UCCUGGAUGUCGUAGCAUAGUAUUAAGUUA | 0.0506 ± 0.013 | 0.00246 ± 0.0024
12 | UCCUCCUACAGCUUGCAUAGUAUUUACGUUA | 0.265 ± 0.029 | 0.00757 ± 0.0026
13 | UCCUGGUACAGCUAGCAUUGUAUUUAGUUA | 0.127 ± 0.017 | 0.00717 ± 0.0034
14 | UCCUGGAUCAGCAAGCAUAGUAUUUAGUAA | 0.196 ± 0.016 | 0.00292 ± 0.0028
15 | UCCUGGAUGUGCUUGCAUAGAUUUUAGUUA | 0.00729 ± 0.0044 | 0.00375 ± 0.0024
16 | UCCUGGUACAGCUUGCAUUGUUUUUAGUUA | 0.0201 ± 0.0095 | 0.00647 ± 0.0034
17 | UCCUGGAUGUCCUUGCAUUGUUUUUAGUUA | 0.00791 ± 0.0055 | 0.00421 ± 0.0023
18 | UCCUGGAUGUCGAAGCAUAGUAUUUUAGUUA | 0.0433 ± 0.01 | 0.00324 ± 0.0028
19 | UCCUCCUACAGCUAGCAUAGUAUUAAGUUA | 0.205 ± 0.019 | 0.0038 ± 0.0018
20 | UCCUGGAUGAGCUUGCCUAGUAUUUAGUUA | 0.194 ± 0.014 | 0.00475 ± 0.0027
21 | UCCUGGAUGUGCUUGGAUAGUAUAUAGUUA | 0.118 ± 0.026 | 0.00335 ± 0.0032
22 | UCCUGGAUGUCGAUCGCAUAGUAUUUAGUUA | 0.0384 ± 0.0094 | 0.00367 ± 0.0026

Row | Sequence | pre-steady-state target cleavage rate [1] | pre-steady-state target cleavage rate [2]
23 | UCCUGGAUGUCGUUGCAUAGUAGUUAGUUA | 0.013 ± 0.0052 | 0.00511 ± 0.0031
24 | UCCUGGUACAGCUUCGAUAGUAUUUAGUAA | 0.26 ± 0.046 | 0.00305 ± 0.0029
25 | UCCUGCUACAGCAAGCAUAGUAUUUAGUUA | 0.325 ± 0.022 | 0.00524 ± 0.0031
26 | UCCUGCAACAGGUUGCAUAGUAUUUAGUUA | 0.248 ± 0.022 | 0.00771 ± 0.0033
27 | UCCUGGUACAGCUUGCAUAGUGAUUUAGUUA | 0.0336 ± 0.01 | 0.00917 ± 0.0038
28 | UCCUGGAUGUGGAUGCAUAGUAUUUAGUAA | 0.0714 ± 0.012 | 0.00471 ± 0.003
29 | UCCUGGUACAGCUUGCAUAGCAUUUAGUUA | 0.117 ± 0.03 | 0.00488 ± 0.0026
30 | UCCUGGAUCAGCUAGCAUUGUAUUUAGUUA | 0.107 ± 0.014 | 0.00287 ± 0.0024
31 | UCCUGGAACACCUUGGAUAGUAUUUAGUUA | 0.153 ± 0.021 | 0.00568 ± 0.0025
32 | UCCUGGAUGAGGUUGCAUAGUAUUUUGUUA | 0.0801 ± 0.024 | 0.00402 ± 0.0029
33 | UCCUGGAUGUGCUUGCAUAGGUAUUUAGUUA | 0.0061 ± 0.0046 | 0.00533 ± 0.0032
34 | UCCUCCUACAGCUUGCAUAGUUUUAGUUA | 0.0249 ± 0.0085 | 0.0026 ± 0.0026
35 | UCCUGGAUCACCUUGCAUUGUAUUUAGUUA | 0.094 ± 0.015 | 0.00486 ± 0.0032
36 | UCCUGGUACAGCUUGCAUAGUAUUUGAGUUA | 0.178 ± 0.034 | 0.00534 ± 0.0027
37 | UCCUGGAUGUCCUUGCAAUGUAUUUAGUUA | 0.0105 ± 0.0042 | 0.00626 ± 0.0014
38 | UCCUGGAUCAGCUUGGUUAGUAUUUAGUUA | 0.209 ± 0.016 | 0.0137 ± 0.0033
39 | UCCUGGAUCAGCUUGCAUAGUAAAUAGUUA | 0.171 ± 0.024 | 0.00496 ± 0.0026
40 | UCCUGGAUCAGCUUGCAUAGUCAUUUAGUUA | 0.0161 ± 0.0075 | 0.00581 ± 0.0023
41 | UCCUGGAUGAGCUUGCUAUGUAUUUAGUUA | 0.00711 ± 0.0026 | 0.00524 ± 0.0027
42 | UCCUGGAACAGCUUGCAAAGUUUUUAGUUA | 0.0201 ± 0.0064 | 0.0029 ± 0.0026
43 | UCCUGGAUGUGCUUGGUUAGUAUUUAGUAA | 0.149 ± 0.026 | 0.0127 ± 0.003
44 | UCCUGGAUGUGCUAGCAUAGUUUUUAGUUA | 0.0108 ± 0.0046 | 0.00466 ± 0.0027

Row | Sequence | pre-steady-state target cleavage rate [1] | pre-steady-state target cleavage rate [2]
45 | UCCUGGAUGUCGAAGUAUAGUAUUUAGUUA | 0.0142 ± 0.004 | 0.00325 ± 0.002
46 | UCCUGGAUGAGCAUGCAUAGUAAUUAGUUA | 0.156 ± 0.021 | 0.00824 ± 0.0028
47 | UCCUGCUACAGCUUGCAUAGUCAUUUAGUUA | 0.0225 ± 0.0089 | 0.00473 ± 0.002
48 | UCCUGGAUGUGCUUGCAUUGUAUUAAGUUA | 0.0663 ± 0.014 | 0.00354 ± 0.0033
49 | UCCUGGAUGUCCUUGCAUAGUAGUUUAGUUA | 0.0394 ± 0.014 | 0.00805 ± 0.0029
50 | UCCUGGAUGAGCUAGCAUAGUAUAUAGUUA | 0.242 ± 0.034 | 0.0046 ± 0.0022
51 | UCCUGGAUCUGGUUGCAUAGUAUUUAGUUA | 0.158 ± 0.014 | 0.0105 ± 0.0029
52 | UCCUGGAUGACCUUGCUUAGUAUUUAGUUA | 0.114 ± 0.019 | 0.00599 ± 0.0028
53 | UCCUGGAUGUCGAUGCAUAGUAUUUAGUCA | 0.111 ± 0.02 | 0.00347 ± 0.0027
54 | UCCUGGAUGUCGAAGCAUAGUAUUUGGUUA | 0.0178 ± 0.0055 | 0.00505 ± 0.0019
55 | UCCUGGAUGUGCUAGCAUACUAUUUAGUUA | 0.0195 ± 0.0053 | 0.00539 ± 0.002
56 | UCCUGGAUGAGGUUGCAUAGUUUUUAGUUA | 0.00694 ± 0.0049 | 0.00583 ± 0.0024
57 | UCCUGGAUGAGCUUGCAUAGAUUUUAGUUA | 0.0099 ± 0.0044 | 0.00304 ± 0.0029
58 | UCCUGGAUGUGGUUGCAUAGUAUUUAGUUA | 0.163 ± 0.022 | 0.0112 ± 0.0031
59 | UCCUGAUACAGCUUGCAUAGUAUUUAGUUA | 0.269 ± 0.02 | 0.00917 ± 0.0027
60 | UCCUGGAUCACGUUGCAUAGUAUUUAGUAA | 0.18 ± 0.024 | 0.00365 ± 0.0029
61 | UCCUGGUACAGCUACCAUAGUAUUUAGUAA | 0.28 ± 0.04 | 0.00528 ± 0.0023
62 | UCCUGGAUGUCGAAGCAUAGUAUGUUAGUUA | 0.0233 ± 0.0059 | 0.00487 ± 0.0021
63 | UCCUGCACAGCUUGCAUAGUAUUUAGUUA | 0.317 ± 0.018 | 0.00995 ± 0.0028
64 | UCCUGGAUCAGCAUGGAUAGUAUUUAGUUA | 0.19 ± 0.0097 | 0.0106 ± 0.0024
65 | UCCUGGAUGAGGUUGCUUAGUAUUUAGUUA | 0.12 ± 0.01 | 0.0107 ± 0.0022
66 | UCCUGGAUGAGCUCGCAUAGUAUUUAGUUA | 0.241 ± 0.017 | 0.0047 ± 0.0035
